From PubChem BioAssay (NCATS)
Inconclusive results are not listed. Calls of active or inactive are those of the source. Unless noted, calls come from the whole dose curve; as a rule, active = well fitted curve in the direction sought with a large enough effect; inconclusive = small, poorly fitted or top-dose-only effect, or another doubt; inactive = no such curve, though single readings can be large; an effect the other way counts as inactive or inconclusive.

What was measured:
[1] = P-glycoprotein substrates identified in KB-3-1 adenocarcinoma cell line, qHTS therapeutic library screen (AID 1346986);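 note: potency is the fitted concentration of half-maximal effect; potency is for cytotoxicity meaning loss of cell viability; nearly all actives have a fitted effect of over 60% in size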
Method in brief: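 In 1536-well format, 500 cells/well received pinned compound titrations and were incubated 72 h, 5% CO2. Viability was read by CellTiter-Glo; cytotoxic if AC50 < 10 uM and efficacy >50%.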

[2] = P-glycoprotein substrates identified in KB-8-5-11 adenocarcinoma cell line, qHTS therapeutic library screen (AID 1346987); note: potency is the fitted concentration of half-maximal effect; nearly all actives have a fitted effect of over 65% in size
Method in brief: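 Compounds are pinned in dose-response onto KB-8-5-11 cells (500 cells/well, colchicine-free medium) and left 72 h at 37 degree C. CellTiter-Glo luminescence then yields AC50 values.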

[3] = Primary qHTS for inhibitors of nuclear receptor binding SET domain protein 2 (NSD2) in an isogenic RCH-ACV NSD2 p.E1099K mutant (9B) (AID 1645876); note: potency is the fitted concentration of half-maximal effect; nearly all actives have a fitted effect of over 70% in size
[4] = Primary qHTS for inhibitors of nuclear receptor binding SET domain protein 2 (NSD2) in an RCH-ACV wild type WT cells (2C) (AID 1645877); note: potency is the fitted concentration of half-maximal effect; nearly all actives have a fitted effect of over 70% in size
[5] = target: Catechol O-methyltransferase (Homo sapiens) (UniProt P21964); assay: Confirmatory Screen for Target Class Profiling of Small Molecule Inhibitors of Methyltransferases (AID 1745852; calls by dose curve; note: potency is the fitted concentration of half-maximal effect); settings: MTase-Glo luminescence, SAH detection, recombinant enzyme; measured here: COMT max response; stronger effect = lower value
[6] = target: Guanidinoacetate N-methyltransferase (Homo sapiens) (UniProt Q14353); assay: as above; settings: activity change, negative = inhibition: at 57.3 µM (top of the series) unless noted
[7] = target: Nicotinamide N-methyltransferase (Homo sapiens) (UniProt P40261); assay: as above; settings: MTase-Glo luminescence, SAH detection, recombinant enzyme; measured here: NNMT max response; stronger effect = lower value
[8] = target: Phenylethanolamine N-methyltransferase (Homo sapiens) (UniProt P11086); assay: as above; settings: MTase-Glo luminescence, SAH detection, recombinant enzyme; measured here: PNMT max response; stronger effect = lower value
[9] = target: Glutathione peroxidase 1 (Homo sapiens) (UniProt P07203); assay: Primary qHTS Assay for Inhibitors of Recombinant Selenoprotein Glutathione Peroxidase 1 (GPX1) (AID 1845191); note: nearly all actives have a fitted effect of over 65% in size
Method in brief: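 GR-coupled readout: NADPH consumption tracked by fluorescence, ex 340/em 450 nm, at t=0 and after 15 min at RT. Final mix 10 nM GPX1, 1 mM GSH, 0.5 mM CHP, 0.5 mM NADPH, 100 nM GR, 0.01% BSA, following 30 min enzyme–compound preincubation.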

Nicotinamide N-methyltransferase (Homo sapiens), sequence (P40261 whole entry, looked up): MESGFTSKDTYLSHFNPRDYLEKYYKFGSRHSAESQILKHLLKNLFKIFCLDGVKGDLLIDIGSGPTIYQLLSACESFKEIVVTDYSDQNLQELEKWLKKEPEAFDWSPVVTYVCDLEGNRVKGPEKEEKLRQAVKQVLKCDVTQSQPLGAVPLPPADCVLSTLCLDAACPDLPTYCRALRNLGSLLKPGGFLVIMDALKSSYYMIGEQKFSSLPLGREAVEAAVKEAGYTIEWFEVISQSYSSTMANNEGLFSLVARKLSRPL
Glutathione peroxidase 1 (Homo sapiens), sequence (P07203 whole entry, looked up): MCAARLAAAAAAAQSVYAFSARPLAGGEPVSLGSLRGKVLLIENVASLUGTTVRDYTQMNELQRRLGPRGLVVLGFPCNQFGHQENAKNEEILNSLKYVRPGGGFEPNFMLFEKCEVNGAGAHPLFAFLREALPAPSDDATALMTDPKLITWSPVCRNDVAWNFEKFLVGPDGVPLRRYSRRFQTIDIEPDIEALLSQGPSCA
Phenylethanolamine N-methyltransferase (Homo sapiens), sequence (P11086 whole entry, looked up): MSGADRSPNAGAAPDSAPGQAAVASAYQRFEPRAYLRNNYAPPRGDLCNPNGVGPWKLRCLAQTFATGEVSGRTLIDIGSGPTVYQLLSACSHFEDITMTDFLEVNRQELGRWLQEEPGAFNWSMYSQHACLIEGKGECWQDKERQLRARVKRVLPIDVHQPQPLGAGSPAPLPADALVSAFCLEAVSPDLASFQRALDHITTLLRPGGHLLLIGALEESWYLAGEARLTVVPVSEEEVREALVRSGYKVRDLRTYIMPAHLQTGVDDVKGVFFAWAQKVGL
Catechol O-methyltransferase (Homo sapiens), sequence (P21964 whole entry, looked up): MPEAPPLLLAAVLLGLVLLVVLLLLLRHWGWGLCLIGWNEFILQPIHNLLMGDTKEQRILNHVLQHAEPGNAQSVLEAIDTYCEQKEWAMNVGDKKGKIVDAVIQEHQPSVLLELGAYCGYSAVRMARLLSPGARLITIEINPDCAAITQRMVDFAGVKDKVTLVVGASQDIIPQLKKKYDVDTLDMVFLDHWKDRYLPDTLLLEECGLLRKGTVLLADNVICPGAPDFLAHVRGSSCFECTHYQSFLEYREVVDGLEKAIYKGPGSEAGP

SMILES: CC1Oc2cc3c(-c4c(O)cc(O)c5c(O)c6c(cc45)OC(C)C(C)C6=O)c(O)cc(O)c3c(O)c2C(=O)C1C (centres undefined)
- Potency [1]: 5.8 µM (active)
- Potency [2]: 8.2 µM (active)
- Potency [3]: 1.3 µM (active)
- Potency [4]: 1.16 µM (active)
- activity [5]: -48.2%
- Potency [6]: 24.1 µM (active)
- activity [7]: -21.1%
- activity [8]: -60.9%
- Potency [9]: inactive
